# Rows were chosen to be rich in hits. Some 5.7% of all compounds tested hit in one or more screens of this group.
# hcDAF-12 act: H. contortus DAF-12 activation, primary screen | HEK293 hcDAF-12 lit1-tk-luc reporter, luminescence; 0% DMSO, 100% Δ7-dafachronic acid | activation, % at 6.8 µM | 1.4% of 370,000 active | AID 652067;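 active = activation above the mean of all tested compounds plus 3 SD, cut at about 5.5% in these data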;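 also: 100% = response to 3 µM Δ7-dafachronic acid high control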
# DAX1 inh-1: inhibits human nuclear receptor DAX1. P51843. HEK293 Gal4-DAX1 luciferase reporter, luminescence. inhibition, % at 6.75 µM. 0.99% of 340,000 active. AID 504766;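 active = inhibition above the mean over all tested compounds plus 3 SD, cut at about 4.2% in these data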;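 also: 0% = DAX1-transfected cells with DMSO and 100% = empty-vector control cells with DMSO; inhibition shows as a rise in luminescence from relieved DAX1 repression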
# Target sequence (P51843 207-470 limits assumed): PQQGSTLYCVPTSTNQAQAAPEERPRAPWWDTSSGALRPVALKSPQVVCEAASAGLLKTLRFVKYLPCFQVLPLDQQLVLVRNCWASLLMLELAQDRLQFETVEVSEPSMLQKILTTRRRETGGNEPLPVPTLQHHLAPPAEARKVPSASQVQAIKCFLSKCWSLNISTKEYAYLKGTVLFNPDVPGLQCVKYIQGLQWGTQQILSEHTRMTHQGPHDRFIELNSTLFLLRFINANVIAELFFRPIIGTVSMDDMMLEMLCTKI
# AHR act: activators of human aryl hydrocarbon receptor. 2.5% of 320,000 active. AHR-responsive luciferase reporter cells, luminescence. AID 2796. P35869. activation, % at 5 µM; in the data active = activation above about 47%;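 also: 0% = vehicle wells and 100% = reference agonist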
# DAX1 inh-2: DAX1 (NR0B1) inhibition, primary screen. inhibition, % at 6.8 µM. HEK293T StAR-luciferase reporter, SF-1/DAX-1 repression relief. AID 652010. 1.1% of 370,000 active;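 active = inhibition above the mean over all tested compounds plus 3 SD, cut at about 3.6% in these data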;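 also: 0% = DAX-1 cells with DMSO and 100% = cells lacking DAX-1 with DMSO; higher inhibition means more luminescence from relief of DAX-1 repression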
# ssDAF12 agonist: activates DAF-12 receptor from parasite S. stercoralis | HEK293 ssDAF-12/GRIP1 lit1-tk-luc reporter, luminescence; % of 3 µM dafachronic acid response | activation, % at 6.8 µM | 1% of 370,000 active | AID 652126;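 active = activation above the mean over all tested compounds plus 3 SD, cut at about 0.9% in these data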;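 also: 0% = DMSO-only wells and 100% = 3 µM delta7-dafachronic acid wells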
# hgDAF12 agonist: activates the H. glycines DAF-12 receptor ligand-binding domain; HEK293 GAL4-hgDAF12 UAS-luciferase reporter, agonist luminescence; normalized to butyrate control; activation, % at 6.8 µM; 1.8% of 370,000 active;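 active = activation above a cutoff set at the mean of all screened compounds plus 3 SD, cut at about 10% in these data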;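 also: 0% = DMSO wells and 100% = sodium butyrate wells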
# Starred values were filed as active, the others as inactive; / = no result given.
SMILES,hcDAF-12 act,DAX1 inh-1,AHR act,DAX1 inh-2,ssDAF12 agonist,hgDAF12 agonist
Cc1ccc(-c2cc(C(=O)Nc3ccncc3)c3ccccc3n2)cc1,0.3,0.3,12.3,-0.3,-0.7,1.7
CC(C)c1ccc(OC(=O)c2ccc3c(=O)n4c(nc3c2)CCC4)cc1,-0.9,-0.1,3.5,1.6,-0.3,-3.3
CCOc1ccc(OCCC(=O)OCC(=O)NCc2ccc(Cl)cc2)cc1,-1.6,1.5,4.1,1.3,-0.9,1.3
COc1cccc(-c2cc(C(=O)N3C(C)CCCC3C)no2)c1 (configuration not stated),5.9*,1.7,10.6,2.2,-0.3,4.1
Cc1ccc(C(=O)NCCONC(=O)c2ccc(C)cc2)cc1,-0.8,0.0,2.0,0.8,-1.2,0.3
O=C(N/N=C/c1cccc([N+](=O)[O-])c1)c1cccs1,1.8,0.8,1.0,0.8,-0.6,9.9
O=c1nc2c(O)cccn2c2c1c(=O)[nH]c1ccccc12,3.3,1.0,/,1.0,-0.7,-1.5
O=C(Nc1nccs1)c1cc(-c2ccncc2)nc2ccccc12,1.3,-0.2,55.6*,-0.7,-0.1,0.7
CC(=O)Nc1cccc(-c2cc(N3CCN(CCO)CC3)n3nccc3n2)c1,1.4,/,/,0.3,-0.8,0.3
O=C(c1ccccc1)c1ccc(N2CCCC2)cc1,2.0,0.6,-0.8,1.8,-0.2,11.8*
Cc1cc(OCC(=O)Nc2ccccc2C(N)=O)c2c(C)cc(=O)oc2c1,-1.2,0.9,7.4,-1.0,-1.1,2.0
CC(C)c1c(Cl)c(O)c(-c2ccccc2)c(=O)n1-c1ccc(F)cc1,5.7*,-1.4,16.0,0.0,-0.2,0.4
O=C(c1ccc(Cl)cc1)c1cnc(Nc2ccccc2Cl)s1,1.5,2.0,-2.7,1.1,-0.4,13.0*
Fc1ccc(Br)cc1C1C=C(c2cccnc2)Nc2ncnn21 (configuration not stated),/,0.2,58.8*,/,/,/
Nc1ccccc1O,/,0.5,73.6*,/,/,/
CCOc1nc(NCCO)nc(Nc2ccc([N+](=O)[O-])cc2)n1,0.0,-1.0,19.6,-1.4,-0.5,1.6
CC1(CCc2ccccc2)NC(=O)N(CC(=O)Nc2ccccc2)C1=O (configuration not stated),0.6,4.7*,3.4,0.9,-1.0,5.7
Cc1ccc(NC(=O)c2nnn(-c3cc(C)cc(C)c3)c2N)cc1,-1.7,-1.0,-4.6,1.0,-0.1,5.1
NS(=O)(=O)c1ccc(NC(=O)COC(=O)COc2cccc(C(F)(F)F)c2)cc1,-0.4,1.9,0.3,-0.2,-1.4,0.4
CCc1ccc(Cn2nnc(C(=O)Nc3cccc(C)c3)c2N)cc1,-1.3,4.3*,19.6,-0.3,-1.3,3.1
O=S1(=O)CCN(Cc2csc(-c3cccs3)n2)CC1,2.4,1.0,-0.1,1.3,0.4,5.7
Cc1cccnc1CN1CCN(C(=O)CCc2nnc(CCc3ccccc3)o2)CC1,0.5,0.4,0.7,0.7,-1.3,4.7
CCN(CC)C(=O)c1cc(-c2ccc3c(c2)OCO3)on1,3.3,2.1,73.0*,2.6,-0.1,7.8
Cc1cc(C)n(CCN(C)C(=O)CCc2nnc(CCC3CCCCC3)o2)n1,2.4,3.0,14.4,1.6,1.2*,11.9*
O=C(O)CC1(CC(=O)NCc2ccc(Cl)cc2)CCCCC1,-1.7,0.4,1.0,-0.3,-0.5,-3.0
SMILES,hcDAF-12 act,DAX1 inh-1,AHR act,DAX1 inh-2,ssDAF12 agonist,hgDAF12 agonist
CCn1c(C)cc(/C=C2/SC(=S)N(CC(=O)O)C2=O)c1C,-1.3,-1.2,-0.7,0.9,-1.3,2.7
O=C(CNC(=O)c1ccco1)Nc1cccc(Cl)c1,5.8*,0.2,18.4,0.0,0.2,1.3
Cc1ccc2nc(-c3ccc(NC(=O)CN4CCN(c5ccccn5)CC4)cc3)sc2c1,-0.3,/,1.2,0.1,-1.6,3.0
O=C(NCC(O)c1ccccc1)c1cccs1 (configuration not stated),2.4,3.3,7.1,1.0,-0.3,12.0*
COc1cc(NC(=S)Nc2ccccn2)c(OC)cc1Cl,5.0,-1.1,58.5*,0.1,-0.7,2.7
Nc1ncnc(NCc2ccccc2)c1[N+](=O)[O-],-0.3,0.9,-1.9,-0.7,-1.6,7.0
CCCCCCSc1ccc(-c2nc3ccc(Cl)cn3c2NCCCC)cc1OC,1.0,0.0,1.7,0.0,-0.9,2.8
Cc1cccc(N=NC(=S)NNc2cccc(C)c2)c1,6.1*,2.3,/,3.7*,0.2,9.3
Cc1onc(-c2ccccc2)c1CNC(=O)C1COc2ccccc2O1 (configuration not stated),-0.1,4.6*,1.7,-0.1,-1.7,1.2
O=c1c(/C=N/Nc2ccccc2)c(Sc2nnnn2-c2ccccc2)nc2ccccn12,6.3*,-2.5,/,0.1,-0.2,12.3*
COc1cccc2c(=O)c3ccccc3oc12,0.1,4.5*,9.1,1.1,-0.8,5.2
COc1ccc(-c2nc(SCC(=O)NC3CCCC3)c(-c3ccc(OC)cc3)[nH]2)cc1,-1.4,0.1,48.9*,1.0,-1.9,-1.7
CN(CC(=O)Nc1c(Cl)cccc1Cl)C(=O)CNC(=O)c1ccc2ccccc2c1,-0.4,-0.7,3.0,0.0,-1.1,-3.8
COc1cccc(Oc2ccc(S(=O)(=O)N3CCCC3)cc2[N+](=O)[O-])c1,-1.0,-0.9,1.8,-0.3,-1.3,0.7
O=C1NC(=O)C2(CCCc3ccccc32)N1 (configuration not stated),-0.9,-0.1,0.9,-0.1,-0.6,-1.2
Cc1ccc(N2C(=O)CC(c3c[nH]c4ccccc34)C2=O)cc1 (configuration not stated),0.4,0.9,3.9,-0.1,-1.1,1.9
Cc1c(C(=O)NC2CCCc3ccccc32)oc2ccc(S(=O)(=O)N3CCCC3)cc12 (configuration not stated),-1.1,0.5,2.2,0.0,-0.9,0.4
O=C(NCCCNC(=O)c1cc(Cl)ccc1Cl)c1ccccn1,-0.7,0.5,0.0,0.1,-1.1,1.4
CCOc1ccccc1NC(=O)C(C)N1C(=O)c2ccccc2S1(=O)=O (configuration not stated),0.0,-0.1,0.3,3.7*,-1.3,-1.0
Cc1ccsc1/C=N\NC(=O)c1n[nH]c2c1CCC2,6.0*,-1.8,26.6,0.6,1.0*,9.8
Cc1cccc(-c2nc3ccccc3c(=O)[nH]2)c1,0.7,1.8,68.2*,0.6,-1.0,7.8
COc1ccc2c(c1)nc(NCCCO)n2Cc1ccccc1,-0.1,0.8,2.1,0.8,-0.6,3.3
